Experiments:
Experiment in all cases: PBM binding z-score (relative to random genomic background probes); higher = stronger binding; sequences stand for … in GC…GCGATTGACAGCGTAGAATGAAGG
[1] = tested on: RARb homodimer (NR concentration 270 nM)
Summary of the method: (§1)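 Custom Agilent 4×180K protein-binding microarrays carried double-stranded probes. Their 34-nt variable regions held direct-repeat seeds, single-nucleotide variants, half-site ablations and random human genomic background sequences. Arrays were incubated 1 h with ligand-free nuclear receptor dimers in PBS pH 7.4, 2% milk, 0.02% Triton X-100, 1 mM DTT, 0.2 mg/mL BSA and 0.4 mg/ml salmon testes DNA. Antibodies against each partner (one per run) detected binding, and scanned fluorescence was regression-normalized. Binding z-scores use random background probes as reference.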

[2] = tested on: RARg:RXRa (NR concentration 270 nM, RXRa partner concentration 90 nM)
Summary of the method: as §1

[3] = tested on: RARg homodimer (NR concentration 270 nM)
Summary of the method: as §1

[4] = tested on: RXRa DBDmut IVT, anti-RXR (DBD mutation: RXRa K156A/R161A, NR concentration 90 nM)
Summary of the method: as §1

[5] = tested on: RXRa homodimer (NR concentration 180 nM)
Summary of the method: as §1

[6] = tested on: THRa:RXRa (NR concentration 90 nM, RXRa partner concentration 90 nM)
Summary of the method: as §1

[7] = tested on: THRa homodimer (NR concentration 90 nM)
Summary of the method: as §1

[8] = tested on: VDR homodimer (NR concentration 270 nM)
Summary of the method: as §1

Row | Sequence | PBM binding z-score [1] | PBM binding z-score [2] | PBM binding z-score [3] | PBM binding z-score [4] | PBM binding z-score [5] | PBM binding z-score [6] | PBM binding z-score [7] | PBM binding z-score [8]
1 | AGAACGAGGCCACGCTGAGTTGATAGCAGAGTAG | 0.176 | 0.764 | 1.22 | 0.267 | 0.15 | 1.02 | -0.00748 | 0.389
2 | TCTCGGAGGACAAGAAAGGTCAGAGCTCGACATC | 4.61 | 4.01 | 4.75 | 0.958 | 3.39 | 3.24 | 0.472 | 0.546
3 | CGTCCAAGGTCAATGCTATGTCAGTGAAAGCATT | 4 | 5.86 | 6.28 | 3.14 | 4.94 | 3.81 | 1.93 | 2.37
4 | CCTACTGGGTCAAGGTCATTGATCAGTCAAAGCA | 4.88 | 5.77 | 5.74 | 2.59 | 5.72 | 4.24 | 3.31 | 4.04
5 | CCAGACAGGTGAAAGGTAACACAGTCTGGTACGC | 1.1 | 1.72 | 1.07 | -0.201 | 2.27 | 1.02 | -0.219 | -0.147
6 | CCGAGTAGCTTATGGGGCATTCAGGCAACGGTGA | -0.2 | -0.278 | -0.43 | 0.0685 | -0.245 | -0.153 | -0.655 | -0.541
7 | GCTGCGAGGTCAGGTTGGTCAGCTAACGGGTACG | 3.93 | 4.9 | 5.27 | 3.04 | 4.52 | 3.7 | 2.31 | 2.88
8 | CTTCAAAGTTCAACTAAGGTAACGTAAAGCACGC | 4.33 | 5.92 | 6.84 | 4.36 | 5.26 | 5.38 | 2.06 | 3.94
9 | TTACCAAGGTGAAGGTTGTTGATCCCTCTGTAGA | 1.02 | 0.564 | 0.48 | -0.157 | 0.836 | 2.06 | 0.718 | -0.156
10 | GCGACTGGGGCAAAGCAGGTTAACATAAGGTTGG | 1.27 | 0.386 | 0.747 | -0.0641 | 0.513 | 3.19 | 0.0848 | -0.0745
11 | ATCTCTAGGTAAAAGTCCAGTGAATCCCGAGGAT | -0.174 | 0.275 | 0.393 | -0.403 | -0.00664 | 0.296 | 0.175 | 0.187
12 | ATATGTAAGTTAGCTGGGGTCATTCAGACTAGGC | 3.29 | 3.58 | 2.19 | 1.95 | 5.13 | 4.31 | 3.21 | 4.9
13 | TCTCGGAGGACACGAAGGTCAGATCTTTCCAGAG | 3.7 | 3.45 | 4.36 | 1.15 | 2.48 | 2.94 | 0.979 | 2.36
14 | CGTCAGAGTTCAACTAAGGTAACGTAAAGCACGC | 3.58 | 5.39 | 6.02 | 4.87 | 5.49 | 5.18 | 1.68 | 4.58
15 | CCTTACGGGTCAAGGTTATAGGACGGGTGGTACG | 3.29 | 4.91 | 5.12 | 0.475 | 5.36 | 3.06 | 0.968 | 1.51
16 | AGTCAAAGTACATCTAGGTAACGTAAGATATGCT | -0.123 | 0.265 | 0.944 | 0.854 | 0.346 | 0.814 | -0.353 | 0.155
17 | TCTTGTACATCAACAGGAGGTTAAGAAAGATCGA | 0.799 | 0.549 | 0.344 | 0.744 | 0.927 | 0.755 | -0.281 | 0.136
18 | CCTACTGGGCCATTCAGAAGTCATTGATCATATG | -0.105 | 0.0962 | 0.226 | -0.00725 | -0.479 | -0.404 | -0.643 | -0.285
19 | CTACCAAGGTAAACAAGGTCGTTGATTACTATTC | 1.18 | 0.545 | 0.535 | 1.34 | 1.06 | 3.2 | 1.5 | 2.04

Row | Sequence | PBM binding z-score [1] | PBM binding z-score [2] | PBM binding z-score [3] | PBM binding z-score [4] | PBM binding z-score [5] | PBM binding z-score [6] | PBM binding z-score [7] | PBM binding z-score [8]
20 | CCGACTGGGGCAAAGGTTTCCATACTCAGTACGA | 0.438 | 0.385 | 0.445 | 0.213 | 0.448 | -0.0772 | -0.282 | -0.026
21 | TCTCAAAGTTCAAAGGTAACGTAAGTATCCACAC | 4.13 | 6.13 | 6.25 | 4.59 | 7.17 | 3.46 | 0.566 | 4.09
22 | TCTCGGAGGACACGAAAGGCCAGAGCTCGACATC | 1.53 | 0.946 | 1.9 | 0.804 | 0.296 | 1.54 | 0.338 | -0.482
23 | TCTTGTAGATCAAGCAGGATAAGAAAGCCTGAGT | -0.48 | -0.278 | -0.0385 | 0.533 | -0.0789 | -0.341 | -0.704 | 0.105
24 | CCGACTGGGGCATACGGTTACCATAAGCCAGCCC | 0.117 | 0.0936 | 0.374 | -0.766 | 0.369 | -0.473 | -0.389 | -0.653
25 | ATCTCTAGGTAACCACGTTCAGTGAATGCCGAAC | 0.366 | 0.142 | 0.288 | -0.101 | 0.112 | 0.672 | 0.721 | 0.344
26 | TCTCGGAGGACACGAAAGGACAGAGCTCGACATC | 1.82 | 1.33 | 2.48 | 0.518 | 0.152 | 2.23 | 0.669 | -0.424
27 | CGTCCCAGGTCAAGGTCAGTGAAAGAGACTCGAA | 4.62 | 5.74 | 6.29 | 2.55 | 5.19 | 4.18 | 3.61 | 2.6
28 | GATACAGGGTCAGCTAGTGGCCAGAGTATGGAAA | 2.79 | 4.73 | 4.32 | 1.25 | 3.81 | 2.46 | 0.162 | 0.556
29 | ATATGTAGGTTAAGGGTCATTCCGGTTGGTTCGC | 3.85 | 4.63 | 3.26 | 2.44 | 5.95 | 3.49 | 1.62 | 4.26
30 | TTTCGGAGGACACGAAGGTCAGAGCTTTCCAGAG | 3.81 | 3.45 | 4.21 | 0.363 | 2.22 | 3.06 | 1.45 | 1.86
31 | CCTGACGGGTCAAGGTTATAGCACGGGTGGTACG | 3.21 | 4.37 | 4.65 | 0.202 | 4.64 | 2.63 | 0.682 | 1.34
32 | ATCGGAAGGTCGAAGGTGAGTATACCCACCCGAA | 1.44 | 2.82 | 2.27 | 0.152 | 3.19 | 1.4 | -0.0912 | 0.449
33 | ACTTGCAGGCCAAGTTTGGGTCACTCAAACAAAG | 2.46 | 2.6 | 1.88 | 0.31 | 1.01 | 2.53 | 1.22 | 0.527
34 | ATCTCTACGTAAAGTTCAGTGAAAGATCGATAGA | 2.6 | 2.27 | 2.86 | 1.51 | 1.2 | 0.674 | -0.289 | 2.27
35 | CATACAGGGTCAGCTAGGCCAGAGCAGGGACGGC | 3.07 | 4.3 | 4.47 | 1.32 | 4.21 | 3.18 | 0.613 | 0.954
36 | CCTACTGGGCCAAGGTCATTGTTCAGTCAAAGCA | 3.27 | 3.46 | 2.71 | 1.59 | 2.91 | 3.45 | 2.72 | 3.17
37 | TGAATGAGGTTATAAGATCAAGGAACGTTGCAAA | 0.308 | 1.58 | 0.824 | 0.325 | 2.15 | 1.84 | 0.279 | 0.367
38 | CGTCCAAGGTCAGCAGGTCAGGGAAAGCGACGTG | 5.01 | 6.64 | 7.24 | 2.62 | 5.64 | 3.84 | 2.59 | 1.53

Row | Sequence | PBM binding z-score [1] | PBM binding z-score [2] | PBM binding z-score [3] | PBM binding z-score [4] | PBM binding z-score [5] | PBM binding z-score [6] | PBM binding z-score [7] | PBM binding z-score [8]
39 | ATCTCTAGGTAACTAAGTTCAGTGAATGCCGAAC | 1.92 | 1.03 | 0.956 | 1.16 | 0.699 | 1.67 | 0.66 | 2.04
40 | GTTAGCAGGCCATTTGGGTCACTCAATGACGGGC | 1.8 | 1.15 | 1.5 | 0.133 | 0.847 | 1.79 | 0.575 | 0.779
41 | CATGCTAGGTCAATGGTCAGCTAAAGCAGCTCGC | 3.11 | 3.81 | 4.43 | 1.63 | 2.29 | 2.38 | 0.438 | 0.0964
42 | ACTAGCAGGCCAAATTTGGGTCACTCAAACAAAG | 2.36 | 2.39 | 1.39 | 0.0631 | 0.936 | 2.45 | 0.758 | -0.0164
43 | ACTATTAGGTGAGACGAGGGCAACCGATAGGTTG | 1.7 | 1.03 | 1.43 | 0.288 | 0.97 | 3.84 | 0.802 | 1.07
44 | CCTAGCAGGCCAGGGTCACACAAGCATTTCGCTT | 2.98 | 3.72 | 2.62 | 0.238 | 4.27 | 3.45 | 1.54 | 1.18
45 | GATACAGGGTCAGCTAGATGCCAGAGTATGGAAA | 2.84 | 4.95 | 4.12 | 1.23 | 4.38 | 2.87 | 0.0826 | 0.494
46 | TCATATAGGTCAAGGTGAAAGTCGAACGATATGA | 3.84 | 5.31 | 5.43 | 1.56 | 5.05 | 3.47 | 1.36 | 0.356
47 | CGAACTAGGTCATCCAGCACAGTGAATACATTGA | 2.79 | 4 | 4.55 | 2.13 | 2.92 | 2.85 | 1.13 | 1.16
48 | CCGAGCAGGTTATGGGGCATTCAGGCAACGGTGA | 1.03 | 0.387 | 0.573 | -0.126 | 0.679 | 0.573 | 0.0585 | -0.392
49 | AGAATGAGGTTACCAAAGATCAGGGGAACGCTTG | 1.08 | 2.1 | 1.75 | 1.25 | 2.79 | 2.87 | 0.753 | 0.0393
50 | CCTCGGAGGACCGAAGGTCAGAGCTGTCCGCTTT | 2.65 | 2.03 | 2.2 | -0.585 | 1.54 | 1.62 | -0.389 | 0.161
51 | TGTCACAGTTCAAAGGTAACGTAAGTATCCACAC | 1.81 | 3.57 | 2.54 | 2.93 | 4.82 | 2.74 | -0.0814 | 2.33
52 | AATACAGTGTCATCGTAGGCCAGAGTACGCACAG | 0.72 | 0.907 | 1.24 | 0.561 | 0.84 | 1.81 | -0.754 | 0.395
53 | GCGACTGGGGCAAAGCAGGTTACCAAAAGGTTGG | 1.39 | 0.739 | 0.527 | -0.337 | 0.52 | 3.28 | -0.199 | -0.329
54 | ACTAGCAGGCCAAGGGTCACTCCAGATTAGTCCG | 3.65 | 3.77 | 3.48 | 0.274 | 3.74 | 2.55 | 0.269 | 1
55 | CGTCCAAGGTCAATACTAGGTCAGTGAAAGCATT | 5.1 | 6.92 | 6.34 | 3.51 | 4.84 | 4.42 | 3 | 2.44
56 | ACTATTAGTTGAGACGAGGGCAACCGTTAGGTTG | 1.22 | 0.448 | 0.848 | 0.599 | 0.373 | 2.62 | 0.14 | 0.969
